EBNA-1 inhibitor – EBNA-1 DNA-binding inhibitors, primary screen, biochemical, fluorescence polarization | 300,000 tested, 0.34% active | AID 1950, 2009 | inhibition, % at 14.8 µM; in the data active means inhibition above about 28%
MsrA inhibitor – bovine MsrA enzyme inhibitors, primary screen, biochemical, absorbance, HTS; purified bovine MsrA, absorbance read-out; inhibition, % at 15.5 µM; AID 651718, 2012; 360,000 tested, 0.75% active; Methionine sulfoxide reductase A (Bos taurus);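 further: 0% = vehicle wells with enzyme and 100% = reference inhibitor wells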
MsrA act – bovine MsrA enzyme activators, primary screen, biochemical, absorbance, HTS; 360,000 tested, 0.3% active; activation, % at 10.6 µM; Methionine sulfoxide reductase A (Bos taurus); purified bovine MsrA, absorbance read-out; in the data active means activation above about 7.5%;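 further: 0% = vehicle and 100% = reference activator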
ZTA DNA inh – ZTA (EBV) inhibition in EBNA-1 counter-screen. 320,000 tested, 0.15% active. inhibition, % at 11 µM. AID 2234. ZTA-DNA binding, fluorescence polarization; in the data active means inhibition above about 33%
Target sequence (P03206 whole entry, looked up): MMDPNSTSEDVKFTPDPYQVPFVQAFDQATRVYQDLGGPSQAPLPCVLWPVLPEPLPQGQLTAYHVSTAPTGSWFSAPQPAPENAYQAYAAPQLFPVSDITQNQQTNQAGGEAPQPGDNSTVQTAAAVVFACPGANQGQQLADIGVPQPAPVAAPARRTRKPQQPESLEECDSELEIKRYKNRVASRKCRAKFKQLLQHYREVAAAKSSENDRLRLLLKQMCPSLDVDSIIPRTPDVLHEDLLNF
PP5 primary – PP5 phosphatase inhibitors, primary screen, biochemical, fluorescence; inhibition, % at 6.7 µM; 320,000 tested, 0.18% active; Serine/threonine-protein phosphatase 5 (Homo sapiens), P53041; AID 1987, 2009; purified PP5c, OMFP substrate fluorescence;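 active means inhibition above the campaign's mean inhibition across all tested compounds plus 3 SD, cut at about 9.5% in these data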;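 further: 0% = DMSO only and 100% = 100 µM cantharidin control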
PP1 counter – PP1-alpha phosphatase inhibitors, primary screen, counter-screen for PP5 inhibitor project, biochemical, fluorescence, OMFP substrate, single point | 320,000 tested, 0.9% active | purified PP1alpha | inhibition, % at 6.7 µM | Serine/threonine-protein phosphatase PP1-alpha catalytic subunit (Homo sapiens), P62136;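 active means inhibition above the mean inhibition of all tested compounds plus 3 SD, computed separately for each screening campaign, cut at about 15% in these data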
Target sequence (P62136 whole entry, looked up): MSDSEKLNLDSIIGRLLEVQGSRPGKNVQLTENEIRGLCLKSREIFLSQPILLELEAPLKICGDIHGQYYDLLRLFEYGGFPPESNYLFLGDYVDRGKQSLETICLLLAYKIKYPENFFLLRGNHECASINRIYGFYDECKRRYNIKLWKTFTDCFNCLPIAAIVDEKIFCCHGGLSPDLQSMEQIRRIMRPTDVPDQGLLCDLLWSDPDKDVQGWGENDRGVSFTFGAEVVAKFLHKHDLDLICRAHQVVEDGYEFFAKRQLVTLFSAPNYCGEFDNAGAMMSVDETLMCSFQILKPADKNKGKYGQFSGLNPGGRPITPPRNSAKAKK
MsrA inh confirm – bovine MsrA inhibitors, retest, confirmation, biochemical, absorbance, HTS | inhibition, % at 15.5 µM | purified bovine MsrA, absorbance read-out | shares compounds with MsrA inhibitor | 2,300 tested, 41% active | AID 651822, 2012;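 further: coupled to thioredoxin reductase with NADPH and selenocystamine and DMSO as substrate; 0% = vehicle only and 100% = full effect of reference inhibitor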
The depositor's hits bear a star. Shown are actives, neighbours in structure and some others; about 2.3% of the full set was active somewhere. Unless noted, no stated cut-off is given here; in the data, active means inhibition above about 4.5%; inactive means the rest.

`Cc1cc2nc(-c3ccc(SCc4ccc(C(=O)O)cc4)nc3)[nH]c2cc1C` gave EBNA-1 inhibitor 11, MsrA inhibitor 5.5*, MsrA act -2, ZTA DNA inh 23, PP5 primary -1, PP1 counter 7 and MsrA inh confirm 4.
O=C(Nc1cccc(-c2nc3ccccc3s2)c1)C1=COCCO1 was read as EBNA-1 inhibitor -4, MsrA inhibitor 0, MsrA act -1, ZTA DNA inh -14, PP5 primary 1 and PP1 counter -2.
CN(C)C(=S)SCC(=O)NC(=O)NC(C)(C)C was read as EBNA-1 inhibitor -17, MsrA inhibitor -1, MsrA act -7, ZTA DNA inh 3, PP5 primary 1 and PP1 counter 0.
N#C/C(C(=O)N1CCCCC1)=C1\Nc2ccccc2S1 was read as EBNA-1 inhibitor -7, MsrA inhibitor 8.2*, MsrA act -8, ZTA DNA inh 10, PP5 primary 0, PP1 counter 1 and MsrA inh confirm 5.0*.
Cc1cc(=O)oc2c(C(=O)/C=C\c3cccs3)c(O)ccc12 was read as EBNA-1 inhibitor 6, MsrA inhibitor 5.2*, MsrA act -6, ZTA DNA inh -4, PP5 primary 1, PP1 counter 2 and MsrA inh confirm 6.3*.
`COc1ccc(OCCn2cc(/C=N/NC(=O)c3ccncc3)c3ccccc32)cc1` gave EBNA-1 inhibitor 1, MsrA inhibitor 0, MsrA act -9, ZTA DNA inh 0, PP5 primary 4 and PP1 counter 1.
For C=CCOCCN(C)C1=NS(=O)(=O)c2cc([N+](=O)[O-])ccc21 the results were EBNA-1 inhibitor 2, MsrA inhibitor 14*, MsrA act 1, ZTA DNA inh 1, PP5 primary -2, PP1 counter -3 and MsrA inh confirm 7.2*.
CCN(CC)c1ccc(-c2nnc(SCC(=O)N(CCOC)c3c(N)n(CC(C)C)c(=O)[nH]c3=O)o2)cc1 was read as EBNA-1 inhibitor 2, MsrA inhibitor 5.3*, MsrA act -6, ZTA DNA inh 14, PP5 primary 0, PP1 counter -3 and MsrA inh confirm 4.
Cc1cccc(-n2ncc3c2CCCC3NC(=O)CCCN2CCCCC2=O)c1C (configuration not stated) was read as EBNA-1 inhibitor -5, MsrA act -10, ZTA DNA inh 6, PP5 primary 3 and PP1 counter 0.
For CCCOc1ccc(C2C(C(=O)c3ccc(C)o3)=C(O)C(=O)N2Cc2cccnc2)cc1 (configuration not stated) the results were EBNA-1 inhibitor -14, ZTA DNA inh -5, PP5 primary 3 and PP1 counter 11.
For Fc1ccc(NC(=S)Nc2cc(Cl)ccc2Cl)cc1 the results were EBNA-1 inhibitor 6, MsrA inhibitor 1, MsrA act -2, ZTA DNA inh -9, PP5 primary 0 and PP1 counter -1.
C/C(=N/NC(=O)c1cccc(N2CCCC2=O)c1)c1ccncc1 was read as EBNA-1 inhibitor 5, MsrA inhibitor -1, MsrA act -4, ZTA DNA inh -7, PP5 primary 0 and PP1 counter -7.
Screening CC(O)CNc1ccc(-c2n[nH]c(=O)c3ccccc23)cc1[N+](=O)[O-] (configuration not stated) returned EBNA-1 inhibitor 4, MsrA inhibitor -1, MsrA act -10, ZTA DNA inh 3, PP5 primary 2 and PP1 counter 1.
`c1ccc(N=Nc2cn[nH]c2-c2ccco2)cc1` gave MsrA inhibitor 6.9*, MsrA act -4 and MsrA inh confirm 5.
For CCN1CCN(c2nc(Nc3ccccc3)nc(N)c2[N+](=O)[O-])CC1 the results were EBNA-1 inhibitor 6, MsrA inhibitor 4.8*, MsrA act 2, ZTA DNA inh -3, PP5 primary 0, PP1 counter -2 and MsrA inh confirm 4.
Screening O=C(O)CNC(=O)CC1S/C(=N/N=C/c2ccccc2O)NC1=O (configuration not stated) returned EBNA-1 inhibitor 7, MsrA inhibitor 7.5*, MsrA act -7, ZTA DNA inh -8, PP5 primary 2, PP1 counter 4 and MsrA inh confirm 4.
For COc1cc(/C=N/N=C2/SCC(=O)N2c2ccc(O)cc2)ccc1O the results were EBNA-1 inhibitor 7, MsrA inhibitor 5.6*, MsrA act -6, ZTA DNA inh -3, PP5 primary 0, PP1 counter 0 and MsrA inh confirm 4.6*.
CN(/N=C/c1cccs1)c1cc(=O)n(C)c(=O)[nH]1 was read as EBNA-1 inhibitor -12, MsrA inhibitor 9.0*, MsrA act -8, ZTA DNA inh -4, PP5 primary 0, PP1 counter -4 and MsrA inh confirm 5.8*.
Screening CN(C)/C(CN1CCN(C=O)CC1)=C1\N=C(c2ccccc2)OC1=O returned EBNA-1 inhibitor -21, MsrA inhibitor 6.0*, MsrA act -6, ZTA DNA inh -10, PP5 primary 0, PP1 counter -3 and MsrA inh confirm 5.3*.
For Nc1[nH]c(C(=O)c2ccccc2)c(-c2ccccc2Br)c1C(=O)c1cccs1 the results were MsrA inhibitor 1.
For CO[C@H]1C=CO[C@@]2(C)Oc3c(C)c(O)c4c(O)c(c(C=NN5CCN(C)CC5)c(O)c4c3C2=O)NC(=O)C(C)=CC=C[C@H](C)[C@H](O)[C@@H](C)[C@@H](O)[C@@H](C)[C@H](OC(C)=O)[C@@H]1C the results were EBNA-1 inhibitor 7, MsrA inhibitor 5.4*, MsrA act -4, ZTA DNA inh 10, PP5 primary 3, PP1 counter 3 and MsrA inh confirm 3.
Screening CCN(c1ccccc1)S(=O)(=O)c1ccc(OC)c(NC(=O)c2cc(Cl)ccn2)c1 returned MsrA inhibitor -1 and MsrA act -1.
Screening COc1ccccc1C(=O)N1CCC2CCN(C(=O)OC(C)(C)C)C2C1 (configuration not stated) returned MsrA inhibitor 1.
O=C(Nc1nncs1)c1cc(S(=O)(=O)N2CCCCC2)ccc1Cl was read as EBNA-1 inhibitor 7, MsrA inhibitor 1, MsrA act -3, ZTA DNA inh 9, PP5 primary -2 and PP1 counter 0.
CC1(C)Cc2c(sc3nc(-c4ccccc4)n(N)c(=O)c23)CO1 was read as EBNA-1 inhibitor -6, MsrA inhibitor 1, MsrA act -4, ZTA DNA inh -13, PP5 primary 2 and PP1 counter -1.

Bioassay records from PubChem.
